Results reported in PubChem BioAssay (NCI).
Compounds without any hit were thinned out: in the full panel of roughly 83,000, 20% have a hit.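 Activity criterion: percent growth below 10, measured after cells in 96-well plates were exposed to a single compound concentration for 48 hours.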 Calls of active or inactive are those of the source.

Key:
Assay in all cases: NCI-60 one-dose screen, 48 h (100 = growth as untreated, 0 = no growth, -100 = all killed)
Conditions in all cases: 10 µM unless noted
HT29 colon = test system: HT29 colon
SNB-19 CNS = test system: SNB-19 CNS
U251 CNS = test system: U251 CNS
PC-3 prostate = test system: PC-3 prostate
SK-MEL-5 melanoma = test system: SK-MEL-5 melanoma
UACC-62 melanoma = test system: UACC-62 melanoma
LOX IMVI melanoma = test system: LOX IMVI melanoma
SK-MEL-28 melanoma = test system: SK-MEL-28 melanoma
SK-MEL-2 melanoma = test system: SK-MEL-2 melanoma
EKVX NSCLC = test system: EKVX NSCLC
SN12C renal = test system: SN12C renal
UO-31 renal = test system: UO-31 renal
TK-10 renal = test system: TK-10 renal
ACHN renal = test system: ACHN renal
CAKI-1 renal = test system: CAKI-1 renal
A498 renal = test system: A498 renal
CCRF-CEM leukemia = test system: CCRF-CEM leukemia
MOLT-4 leukemia = test system: MOLT-4 leukemia
SR leukemia = test system: SR leukemia
SNB-75 CNS = test system: SNB-75 CNS

Measured: growth

COc1cc(C2C=C(c3ccc(C)cc3)Nc3nc(SC)[nH]c(=O)c32)ccc1Oc1ccnc2cc(Cl)ccc12 (stereo unspecified)
inactive: HT29 colon 65.3% | SNB-19 CNS 71.7% | U251 CNS 80.1% | PC-3 prostate 60.2% | SK-MEL-5 melanoma 63.1% | UACC-62 melanoma 61.5% | LOX IMVI melanoma 79.9% | SK-MEL-28 melanoma 97% | SK-MEL-2 melanoma 78.9% | EKVX NSCLC 77% | SN12C renal 67% | UO-31 renal 57.8% | TK-10 renal 78.2% | ACHN renal 55.6% | CAKI-1 renal 67.8% | A498 renal 71.7% | CCRF-CEM leukemia 67.5% | MOLT-4 leukemia 63.9% | SR leukemia 75.8%

COc1cc(Oc2cc(-c3cccnc3)ccc2NC(=O)Nc2ccc(F)cc2F)cc(OC)c1OC
inactive: HT29 colon 105% | SNB-75 CNS 83.8% | U251 CNS 92.2% | PC-3 prostate 84.3% | UACC-62 melanoma 88.9% | LOX IMVI melanoma 107% | SK-MEL-28 melanoma 119% | SK-MEL-2 melanoma 112% | SN12C renal 102% | UO-31 renal 76.8% | ACHN renal 121% | CAKI-1 renal 94.3% | A498 renal 89.9% | CCRF-CEM leukemia 97.3% | MOLT-4 leukemia 84.9% | SR leukemia 97.4%

CC(O)c1nc2c(c(=O)n(C)c(=O)n2C)n1C (stereo unspecified)
inactive: HT29 colon 113% | SNB-75 CNS 102% | U251 CNS 102% | SK-MEL-5 melanoma 104% | UACC-62 melanoma 102% | LOX IMVI melanoma 104% | SK-MEL-28 melanoma 126% | EKVX NSCLC 111% | SN12C renal 104% | UO-31 renal 91.1% | TK-10 renal 113% | ACHN renal 105% | CAKI-1 renal 89.2% | A498 renal 105% | CCRF-CEM leukemia 96.3% | MOLT-4 leukemia 117% | SR leukemia 125%

COc1ccc(CCN2CCCN3C2=Nc2ccccc2S3(=O)=O)cc1
inactive: HT29 colon 13.7% | SNB-75 CNS 16.2% | U251 CNS 30% | PC-3 prostate 38.5% | SK-MEL-5 melanoma 35.9% | UACC-62 melanoma 23.5% | LOX IMVI melanoma 27.7% | SK-MEL-28 melanoma 62.5% | EKVX NSCLC 45% | SN12C renal 53.7% | UO-31 renal 53.4% | TK-10 renal 61.1% | ACHN renal 51% | CAKI-1 renal 46.5% | CCRF-CEM leukemia 19.4% | MOLT-4 leukemia 24.7% | SR leukemia 24.5%
active: A498 renal 0.819%

O=C1C(=O)c2ccc(Br)cc2-c2cc(Br)ccc21
inactive: HT29 colon 105% | SNB-75 CNS 84.2% | PC-3 prostate 83.7% | SK-MEL-5 melanoma 63.3% | UACC-62 melanoma 92.4% | SK-MEL-28 melanoma 76.7% | SK-MEL-2 melanoma 87.7% | SN12C renal 34.1% | UO-31 renal 48.4% | TK-10 renal 114% | ACHN renal 39% | CAKI-1 renal 58.1% | A498 renal 115% | CCRF-CEM leukemia 10.1%
active: U251 CNS -31.8% | LOX IMVI melanoma -24.6% | MOLT-4 leukemia -31.4% | SR leukemia 4.99%

CCOC(=O)c1cc(-c2cccnc2)nc2c(Cl)cc(Cl)cc12
inactive: HT29 colon 88% | SNB-75 CNS 104% | U251 CNS 70.3% | SK-MEL-5 melanoma 101% | UACC-62 melanoma 95.6% | LOX IMVI melanoma 98.2% | SK-MEL-28 melanoma 129% | EKVX NSCLC 96.5% | SN12C renal 86.6% | UO-31 renal 75% | TK-10 renal 75.7% | ACHN renal 73.8% | CAKI-1 renal 105% | A498 renal 103% | MOLT-4 leukemia 98.9% | SR leukemia 117%

CCN(CC)CCCNCCCNc1cc(OC)cc2cccnc12
inactive: HT29 colon 40% | SNB-75 CNS 82.8% | U251 CNS 77.9% | PC-3 prostate 82.4% | SK-MEL-5 melanoma 92.1% | LOX IMVI melanoma 80.3% | SK-MEL-28 melanoma 99.4% | SK-MEL-2 melanoma 101% | EKVX NSCLC 80.7% | UO-31 renal 88.1% | TK-10 renal 112% | ACHN renal 101% | CAKI-1 renal 97.6% | A498 renal 76.4% | CCRF-CEM leukemia 88.9% | MOLT-4 leukemia 75.6% | SR leukemia 79.5%

CCCCCCCCCCCCNc1ncnc2[nH]ncc12
active: SR leukemia 9.74%
inactive: HT29 colon 97.9% | SNB-75 CNS 105% | U251 CNS 87.7% | PC-3 prostate 69.7% | SK-MEL-5 melanoma 36.1% | UACC-62 melanoma 57.1% | LOX IMVI melanoma 44.6% | SK-MEL-28 melanoma 100% | SK-MEL-2 melanoma 85.9% | EKVX NSCLC 51.2% | SN12C renal 80.3% | UO-31 renal 77.7% | ACHN renal 83.4% | CAKI-1 renal 66.2% | A498 renal 50.4% | CCRF-CEM leukemia 68.3% | MOLT-4 leukemia 65.8%

CCCC[N+](CCCC)=c1ccc2nc3c(C)cc(N(CC)CC)cc3sc-2c1
active: HT29 colon -68.6% | SNB-75 CNS -0.166% | U251 CNS -11.3% | PC-3 prostate -13.9% | SK-MEL-5 melanoma -96.9% | UACC-62 melanoma -35.7% | LOX IMVI melanoma -70.4% | SK-MEL-28 melanoma -2.53% | SK-MEL-2 melanoma -51% | SN12C renal -3.26% | UO-31 renal 0.703% | TK-10 renal 3.75% | ACHN renal -34.1% | CAKI-1 renal -2.5% | A498 renal -5.54% | CCRF-CEM leukemia -15.7% | MOLT-4 leukemia -20.1% | SR leukemia -18.2%

CC(=O)NC1(C(=O)O)CCCC1
inactive: HT29 colon 116% | SNB-75 CNS 102% | U251 CNS 107% | SK-MEL-5 melanoma 112% | UACC-62 melanoma 110% | LOX IMVI melanoma 106% | SN12C renal 114% | UO-31 renal 99.9% | TK-10 renal 117% | CAKI-1 renal 111% | A498 renal 105% | CCRF-CEM leukemia 96.4% | MOLT-4 leukemia 109% | SR leukemia 108%

c1cnc2ccc3ncccc3c2c1
inactive: HT29 colon 113% | SNB-75 CNS 89.5% | U251 CNS 104% | UACC-62 melanoma 99.2% | LOX IMVI melanoma 97.9% | EKVX NSCLC 101% | SN12C renal 101% | UO-31 renal 76.8% | TK-10 renal 127% | CAKI-1 renal 90.3% | A498 renal 96.5% | CCRF-CEM leukemia 98.9% | MOLT-4 leukemia 106% | SR leukemia 82%

CN1CCN(Cc2ccc(NC(=O)c3[nH]ncc3Nc3ccnc4ccnn34)cc2)CC1
inactive: HT29 colon 67% | SNB-75 CNS 63.2% | U251 CNS 62% | SK-MEL-5 melanoma 71.6% | UACC-62 melanoma 67.7% | LOX IMVI melanoma 24.1% | SK-MEL-28 melanoma 65.6% | SK-MEL-2 melanoma 60.6% | SN12C renal 35.1% | UO-31 renal 71.1% | TK-10 renal 103% | ACHN renal 66.4% | CAKI-1 renal 75.4% | A498 renal 74.4% | CCRF-CEM leukemia 54.6% | MOLT-4 leukemia 45.5% | SR leukemia 16%

Nc1ccc(C2=Nc3cccc4cccc(c34)S2)cc1
inactive: HT29 colon 98.5% | SNB-75 CNS 71.4% | U251 CNS 91.8% | PC-3 prostate 71.6% | UACC-62 melanoma 79.8% | LOX IMVI melanoma 91.8% | SK-MEL-28 melanoma 111% | EKVX NSCLC 67.3% | SN12C renal 94.2% | UO-31 renal 60.4% | TK-10 renal 88.3% | ACHN renal 81.3% | A498 renal 55.9% | CCRF-CEM leukemia 68.4% | MOLT-4 leukemia 82.2% | SR leukemia 57.5%

Cc1nnc(Nc2ccc(NC(=O)Nc3ccc(Cl)cc3)cc2)c2ccccc12
inactive: SNB-75 CNS 68.1% | PC-3 prostate 22.8% | SK-MEL-5 melanoma 52.3% | EKVX NSCLC 44.2% | SN12C renal 60.1% | UO-31 renal 51.2% | ACHN renal 58.8% | CAKI-1 renal 33.9% | A498 renal 35.4% | CCRF-CEM leukemia 11%
active: HT29 colon 2.24% | U251 CNS 5.4% | UACC-62 melanoma -34.4% | LOX IMVI melanoma -27.3% | SK-MEL-28 melanoma -11.9% | MOLT-4 leukemia 9.76% | SR leukemia -3.51%

COc1ccc2c3c(c(OCCCN(C)C)nc2c1)-c1ccc(Cl)cc1C3=O
active: HT29 colon -80.8% | U251 CNS -84.9% | PC-3 prostate -19.5% | UACC-62 melanoma -49% | LOX IMVI melanoma -93.3% | SK-MEL-28 melanoma -74.2% | UO-31 renal -72.3% | ACHN renal -75.5% | CCRF-CEM leukemia -39.7% | MOLT-4 leukemia -17.2% | SR leukemia -32.7%
inactive: SNB-75 CNS 53% | SK-MEL-5 melanoma 39.2% | EKVX NSCLC 21.3% | SN12C renal 32.6% | TK-10 renal 11.2% | CAKI-1 renal 29.5% | A498 renal 60.9%

O=C(Nc1ccc(Cl)cc1Cl)Nc1ccc(-c2cccnc2)cc1N1CCC(CO)CC1
active: A498 renal 6.41% | MOLT-4 leukemia -0.573% | SR leukemia 6.57%
inactive: HT29 colon 28% | SNB-75 CNS 39.4% | U251 CNS 29.8% | PC-3 prostate 16.6% | UACC-62 melanoma 26% | LOX IMVI melanoma 37.7% | SK-MEL-28 melanoma 46.6% | SK-MEL-2 melanoma 34.9% | EKVX NSCLC 50.6% | SN12C renal 30.7% | UO-31 renal 17% | TK-10 renal 52.8% | ACHN renal 41.1% | CAKI-1 renal 25.5% | CCRF-CEM leukemia 17.8%

ClC1=C(Cl)C(Cl)=C(Cl)C1=C/C=C/c1ccccc1
active: HT29 colon 7.03% | U251 CNS -93.3% | SK-MEL-5 melanoma -97.3% | UACC-62 melanoma -83.6% | LOX IMVI melanoma -91.6% | SK-MEL-28 melanoma -74.1% | EKVX NSCLC -6.52% | SN12C renal -46% | UO-31 renal -50.9% | TK-10 renal -5.53% | ACHN renal -74% | CAKI-1 renal -4.48% | A498 renal -87.4% | CCRF-CEM leukemia -21.4% | MOLT-4 leukemia -23.5% | SR leukemia -43.2%
inactive: SNB-75 CNS 19.8%

c1cncc(CNc2ccccc2-c2nnc(Nc3ccc4c(c3)OCO4)o2)c1
active: HT29 colon 8.59% | SK-MEL-5 melanoma -4.21% | UACC-62 melanoma 3.81% | LOX IMVI melanoma 8.28% | CAKI-1 renal 9.02% | A498 renal -0.133%
inactive: SNB-19 CNS 38.7% | U251 CNS 23% | PC-3 prostate 27.9% | SK-MEL-28 melanoma 43.7% | SK-MEL-2 melanoma 65.8% | EKVX NSCLC 35.3% | SN12C renal 28.8% | UO-31 renal 40.7% | TK-10 renal 50% | ACHN renal 32.2% | CCRF-CEM leukemia 19% | MOLT-4 leukemia 18.6%
